Results taken from PubChem BioAssay AID1159580 (chemical genetic matrix, 2015).
Among all 5,500 compounds or so, about 2,000 (36%) were called active. Another 18% or so got no clear call; they are omitted. Cut-off read from the data, not from the text of the source: active = normalized growth mostly below about 0.91 (no sharp cut-off); inconclusive = no clear call, values can overlap the other calls; inactive = mostly above about 0.92. Some of the results follow.

Assay: chemical genetic growth profiling, strain panel (AID 1159580);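 note: tested at 20 µM; growth read once vehicle control cultures reached saturation at 30 °C; 1 = growth at the plate median or of vehicle wells; lower values mean less growth of the strain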
Settings: S. cerevisiae deletion strains, growth OD
[1] = locus YAL013W, strain DEP1, hits give low values
[2] = locus YDR150W, strain NUM1, hits give low values
[3] = locus YMR307W, strain GAS1, hits give low values

Measured: normalized growth

Oc1ccc2c(c1)O[C@H](c1ccc(O)c(O)c1)[C@@H](O)C2
inactive: [1] 1.03 | locus YAL021C, strain ccr4, hits give low values 1.02 | locus YAL026C, strain drs2, hits give low values 1.03 | locus YAL030W, strain snc1, hits give low values 1.02 | locus YBL061C, strain skt5, hits give low values 1.04 | locus YBR009C, strain hhf1, hits give low values 1.03 | locus YBR021W, strain FUR4, hits give low values 1.04 | locus YBR023C, strain chs3, hits give low values 1.03 | locus YBR171W, strain sec66, hits give low values 1.03 | locus YBR229C, strain ROT2, hits give low values 1.03 | locus YBR231C, strain swc5, hits give low values 1.03 | locus YBR279W, strain paf1, hits give low values 1.02 | locus YCL011C, strain gbp2, hits give low values 1.02 | locus YCL016C, strain dcc1, hits give low values 1.02 | locus YCL029C, strain bik1, hits give low values 1.02 | locus YCL061C, strain MRC1, hits give low values 1.02 | locus YCL069W, strain vba3, hits give low values 1.03 | locus YCR088W, strain abp1, hits give low values 1.02 | locus YDL005C, strain med2, hits give low values 1.02 | locus YDL035C, strain GPR1, hits give low values 1.07 | locus YDL040C, strain nat1, hits give low values 1.03 | locus YDL074C, strain BRE1, hits give low values 1.08 | locus YDL101C, strain DUN1, hits give low values 1.03 | locus YDL134C, strain PPH21, hits give low values 1.05 | locus YDL185W, strain tfp1, hits give low values 0.989 | locus YDL192W, strain arf1, hits give low values 1.03 | locus YDR001C, strain nth1, hits give low values 1.03 | locus YDR069C, strain doa4, hits give low values 1.03 | locus YDR101C, strain arx1, hits give low values 1 | locus YDR137W, strain rgp1, hits give low values 1.01 | [2] 1.03 | locus YDR159W, strain sac3, hits give low values 1.04 | locus YDR162C, strain NBP2, hits give low values 1.04 | locus YDR195W, strain ref2 0.991 | locus YDR297W, strain sur2, hits give low values 1.03 | locus YDR318W, strain mcm21, hits give low values 1.01 | locus YDR334W, strain swr1, hits give low values 1.04 | locus YDR335W, strain msn5, hits give low values 1.03 | locus YDR388W, hits give low values 0.992 | locus YDR392W, strain spt3, hits give low values 1.03 | locus YDR502C, strain sam2, hits give low values 0.993 | locus YEL003W, strain gim4, hits give low values 1.03 | locus YEL037C, strain rad23, hits give low values 1.02 | locus YEL061C, strain CIN8 (second series), hits give low values 1.03 | locus YEL061C, strain CIN8, hits give low values 1.03 | locus YER015W, strain faa2, hits give low values 1.02 | locus YER016W, strain bim1, hits give low values 1.02 | locus YER110C, hits give low values 1.02 | locus YER111C, strain swi4, hits give low values 1.03 | locus YER155C, strain BEM2 (second series), hits give low values 1.03 | locus YER155C, strain BEM2, hits give low values 1.03 | locus YER167W, strain BCK2, hits give low values 1.03 | locus YFR010W, strain ubp6, hits give low values 1.02 | locus YGL078C, strain dbp3, hits give low values 1.01 | locus YGL086W, strain mad1, hits give low values 0.997 | locus YGL167C, strain pmr1, hits give low values 1.02 | locus YGL173C, strain kem1, hits give low values 1.04 | locus YGL227W, strain vid30, hits give low values 1.03 | locus YGL240W, strain doc1, hits give low values 1.03 | locus YGL248W, strain PDE1, hits give low values 1.06 | locus YGL253W, strain hxk2, hits give low values 1.02 | locus YGR078C, strain PAC10, hits give low values 1.04 | locus YGR135W, strain pre9, hits give low values 1.01 | locus YGR252W, strain gcn5, hits give low values 0.989 | locus YHR013C, strain ard1, hits give low values 1.02 | locus YHR027C, strain rpn1, hits give low values 1.02 | locus YHR030C, strain SLT2, hits give low values 1.03 | locus YHR079C, strain IRE1 (second series), hits give low values 1 | locus YHR094C, strain hxt1, hits give low values 0.99 | locus YHR129C, strain ARP1, hits give low values 1.03 | locus YHR142W, strain chs7, hits give low values 1.04 | locus YHR200W, strain rpn10, hits give low values 1 | locus YIL066C, strain RNR3, hits give low values 1.04 | locus YIL073C, strain SPO22, hits give low values 1.1 | locus YIL125W, strain kgd1, hits give low values 1.02 | locus YIR030C, strain dcg1, hits give low values 1 | locus YJL092W, strain hpr5, hits give low values 1.02 | locus YJL095W, strain BCK1 (second series), hits give low values 1.03 | locus YJL095W, strain BCK1, hits give low values 1.08 | locus YJL115W, strain asf1, hits give low values 1.02 | locus YJL129C, strain trk1, hits give low values 1.04 | locus YJL134W, strain LCB3, hits give low values 1.03 | locus YJL154C, strain vps35, hits give low values 1.02 | locus YJL164C, strain tpk1, hits give low values 1.03 | locus YJL166W, strain qcr8, hits give low values 1.03 | locus YJL168C, strain set2, hits give low values 1.01 | locus YJL187C, strain SWE1 (second series), hits give low values 1.04 | locus YJL187C, strain SWE1, hits give low values 1.03 | locus YJR043C, strain POL32, hits give low values 1.06 | locus YKL009W, strain mrt4, hits give low values 1.01 | locus YKL068W, hits give low values 0.988 | locus YKL085W, strain MDH1 (second series), hits give low values 1.01 | locus YKL085W, strain MDH1, hits give low values 1.01 | locus YKL160W, strain elf1, hits give low values 1.02 | locus YKL190W, strain CNB1, hits give low values 1.03 | locus YKR001C, strain vps1, hits give low values 1.04 | locus YKR026C, strain gcn3, hits give low values 1.02 | locus YKR091W, strain srl3, hits give low values 1.03 | locus YLL001W, strain dnm1, hits give low values 1.02 | locus YLL026W, hits give low values 1.03 | locus YLL041C, strain sdh2, hits give low values 1.03 | locus YLR027C, strain aat2, hits give low values 1.02 | locus YLR039C, strain RIC1, hits give low values 1.23 | locus YLR058C, strain SHM2, hits give low values 1.04 | locus YLR102C, strain apc9, hits give low values 0.992 | locus YLR221C, strain rsa3, hits give low values 1.02 | locus YLR258W, strain gsy2, hits give low values 1.03 | locus YLR262C, strain YPT6 (second series), hits give low values 1.04 | locus YLR262C, strain YPT6, hits give low values 1.25 | locus YLR268W, strain sec22, hits give low values 1.02 | locus YLR320W, strain mms22, hits give low values 1.05 | locus YLR330W, strain CHS5, hits give low values 1.03 | locus YLR342W, strain FKS1, hits give low values 1.03 | locus YLR357W, strain rsc2, hits give low values 1.06 | locus YLR370C, strain arc18, hits give low values 1.04 | locus YLR371W, strain rom2, hits give low values 1.02 | locus YLR384C, strain iki3, hits give low values 1.03 | locus YLR418C, strain cdc73, hits give low values 1.03 | locus YML016C, strain PPZ1, hits give low values 1.03 | locus YML032C, strain rad52, hits give low values 1.01 | locus YML120C, strain ndi1, hits give low values 1.03 | locus YML124C, strain tub3, hits give low values 1.01 | locus YMR058W, strain fet3, hits give low values 1.02 | locus YMR078C, strain ctf18, hits give low values 0.992 | locus YMR125W, strain sto1, hits give low values 1.02 | locus YMR129W, hits give low values 1.03 | locus YMR205C, strain PFK2, hits give low values 1.06 | locus YMR223W, strain ubp8, hits give low values 0.999 | locus YMR231W, strain pep5, hits give low values 1.01 | [3] 1.2 | locus YNL067W, strain RPL9B, hits give low values 1.02 | locus YNL071W, strain lat1, hits give low values 1.05 | locus YNL153C, strain GIM3, hits give low values 1.04 | locus YNL209W, strain ssb2, hits give low values 1.01 | locus YNL233W, strain BNI4, hits give low values 1.04 | locus YNL248C, strain rpa49, hits give low values 1.03 | locus YNL250W, strain rad50, hits give low values 1.01 | locus YNL271C, strain bni1, hits give low values 1.03 | locus YNL298W, strain CLA4, hits give low values 1.01 | locus YNL307C, strain MCK1, hits give low values 1.01 | locus YNL322C, strain KRE1 (second series), hits give low values 1.02 | locus YNR049C, strain mso1, hits give low values 1.03 | locus YNR052C, strain pop2, hits give low values 1 | locus YOL012C, strain htz1 0.833 | locus YOL147C, strain pex11, hits give low values 0.996 | locus YOR001W, strain rrp6, hits give low values 1.03 | locus YOR061W, strain CKA2, hits give low values 1.04 | locus YOR069W, strain VPS5, hits give low values 1.03 | locus YOR070C, strain gyp1, hits give low values 1.03 | locus YOR080W, strain dia2, hits give low values 1.02 | locus YOR083W, strain WHI5, hits give low values 1.02 | locus YOR106W, strain vam3, hits give low values 1.03 | locus YOR136W, strain idh2, hits give low values 0.996 | locus YOR144C, strain elg1, hits give low values 0.992 | locus YOR184W, strain ser1, hits give low values 1.05 | locus YOR265W, strain rbl2, hits give low values 1.03 | locus YOR270C, strain vph1, hits give low values 1.06 | locus YOR290C, strain snf2, hits give low values 1.05 | locus YOR316C, strain cot1, hits give low values 0.999 | locus YPL051W, strain arl3, hits give low values 1.01 | locus YPL078C, strain atp4, hits give low values 1.02 | locus YPL106C, strain sse1, hits give low values 0.998 | locus YPL240C, strain hsp82, hits give low values 1.02 | locus YPR119W, strain clb2, hits give low values 0.996 | locus YPR141C, strain kar3, hits give low values 1.01 | locus YPR163C, strain tif3, hits give low values 0.999 | locus YPR167C, strain met16, hits give low values 0.996 | strain wtn01, hits give low values 1.02

O=C1c2c(O)cc(O)cc2OC(c2ccc(O)c(O)c2)C1O (centres undefined)
inactive: [1] 1.03 | locus YAL040C, strain CLN3, hits give low values 1.04 | locus YCL061C, strain MRC1 (second series), hits give low values 0.999 | [2] 0.987 | locus YDR363W, strain ESC2, hits give low values 1 | locus YER002W, strain NOP16, hits give low values 0.998 | [3] 1.01 | locus YNL175C, strain NOP13, hits give low values 0.99 | locus YNL197C, strain WHI3, hits give low values 0.977 | locus YNL224C, strain SQS1, hits give low values 0.993 | locus YOR083W, strain WHI5 (second series), hits give low values 0.991
